Screening results deposited in PubChem by National Center for Advancing Translational Sciences (NCATS).
Rows were chosen to be rich in hits. Some 1.8% of all compounds tested hit in one or more screens of this group.
PTHR1 ag = qHTS for PTHR1 Agonists: Primary Screen; Parathyroid hormone/parathyroid hormone-related peptide receptor (Homo sapiens), Q03431; HEK293 GP2 PTHR1 cells, GloSensor cAMP luminescence, 1 h; Potency, µM (titrated, usually from 115 µM), hits mostly activators; 410,000 tested, 0.075% active; AID 743266, 2014; also: nearly all actives have a fitted effect of over 55% in size
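HEK-293-derived GP2 cells expressing PTHR1 and a GloSensor cAMP reporter, 3,000/well, plated overnight, given luciferin plus IBMX (each 0.5 mM as added) for 1 h at 37 °C, then compound for 1 h at 37 °C. Luminescence was read after 15 min at room temperature.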
GCN5L2 inh = qHTS Assay for Inhibitors of GCN5L2; 390,000 tested, 0.21% active; Potency, µM (titrated, usually from 58.9 µM), most hits filed as inhibitors; Histone acetyltransferase KAT2A (Homo sapiens), Q92830; GCN5L2 HAT assay, ThioGlo1 CoA-SH fluorescence; AID 504327, 2011
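ThioGlo1-coupled HAT assay: 20nM GCN5L2, 70uM acetyl-CoA, 75uM H3(1-25) peptide, pH 7.5. Fluorescence read at 340/540nm at start and after 20 min at room temperature.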
GLP1R inv ag = qHTS of GLP-1 Receptor Inverse Agonists (Inhibition Mode). HEK293 GLP-1R CRE-luciferase, luminescence, 24 h; GLP-1R form is constitutively active. Potency, µM (highest dose often 38.3 µM), actives largely listed as inhibitors. 410,000 tested, 1.6% active; also: nearly all actives have a fitted effect of over 55% in size
Target sequence (P43220 whole entry, looked up): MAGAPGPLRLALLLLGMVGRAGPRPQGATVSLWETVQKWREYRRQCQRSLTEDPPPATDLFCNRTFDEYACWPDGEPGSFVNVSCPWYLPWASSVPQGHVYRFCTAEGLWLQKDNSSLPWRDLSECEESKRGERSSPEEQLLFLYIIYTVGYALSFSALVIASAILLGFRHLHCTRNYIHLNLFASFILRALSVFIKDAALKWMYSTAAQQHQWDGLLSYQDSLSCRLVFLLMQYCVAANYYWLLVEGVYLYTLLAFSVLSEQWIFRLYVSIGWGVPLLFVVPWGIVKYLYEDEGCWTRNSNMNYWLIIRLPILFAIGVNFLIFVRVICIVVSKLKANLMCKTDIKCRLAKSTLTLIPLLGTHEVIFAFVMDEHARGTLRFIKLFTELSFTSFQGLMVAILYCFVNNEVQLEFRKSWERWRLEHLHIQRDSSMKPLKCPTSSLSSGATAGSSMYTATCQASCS
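Luminescence readout: a drop in cAMP-driven luciferase signal flags inverse agonism at a constitutively active GLP-1R stably expressed in HEK293. Compound exposure lasted 24 hr at 37 deg C, 5% CO2.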
GLP1R cytotox = qHTS of GLP-1 Receptor Inverse Agonists: Cytotox Screen | Potency, µM (doses to about 38.3 µM), most hits filed as inhibitors | 410,000 tested, 0.13% active | HEK293 cAMP-luciferase reporter cells, luminescence, 24 h | AID 624418, 2012;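 also: loss of luciferase light is scored as toxicity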
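Quantitative HTS format, 1536 wells, 200 cells/uL seeded. Compounds: 23 nL, 24 h, 37 °C. Detection: luciferase reagent, luminescence at 12 min RT; decreased signal taken as cytotoxic.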
GLP-1R agonist = qHTS of GLP-1 Receptor Agonists. HEK293 GLP-1R CRE-luciferase, luminescence, 4-6 h; cells express a hypersensitive GLP-1R form. 380,000 tested, 0.007% active. Glucagon-like peptide 1 receptor (Homo sapiens), P43220. Potency, µM (series often up to 45.6 µM), actives largely listed as activators
RGS4 inhibitor = Inhibitors of Regulator of G Protein Signaling (RGS) 4: qHTS | Regulator of G-protein signaling 4 (Homo sapiens), P49798 | Transcreener GDP fluorescence polarization, RGS4-accelerated GTP hydrolysis | Potency, µM (highest dose often 114 µM), usual class: inhibitors | 390,000 tested, 0.039% active | AID 504845, 2011; also: nearly all actives have a fitted effect of over 75% in size
Target sequence (P49798 whole entry, looked up): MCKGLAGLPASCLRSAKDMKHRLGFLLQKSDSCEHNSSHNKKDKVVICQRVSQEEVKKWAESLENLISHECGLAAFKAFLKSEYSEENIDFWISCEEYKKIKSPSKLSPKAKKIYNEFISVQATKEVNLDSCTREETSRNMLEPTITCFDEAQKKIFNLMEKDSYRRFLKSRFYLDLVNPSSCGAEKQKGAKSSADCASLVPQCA
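MLSMR compounds (23 nl, pin-transferred) preincubated 10 min at room temperature with a 500nM (2x) first reagent, then RGS4 at 900nM (2x) plus Transcreener GDP mix added; fluorescence polarization (620/688 nm) read before and after 90 min at 30 °C.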
Large screens that a line does not name were inactive; ! = not active in a repeat. Calls follow the shape of the dose curve; as a rule, active = well fitted curve in the direction sought with a large enough effect; inconclusive = small, poorly fitted or top-dose-only effect, or another doubt; inactive = no such curve, though single readings can be large; an effect the other way counts as inactive or inconclusive.

C=C1C(=O)[C@@]23C[C@H]4[C@@H]5[C@@]6(C)CCC[C@@]57[C@@H]2[C@@H](O)[C@@H]1C[C@H]3[C@H]7N4C6	GLP1R inv ag 8.9µM, GLP1R cytotox inconclusive (no result: GCN5L2 inh)
Cc1cc(C)cc(NC(=S)NC2CC3CCC(C2)N3Cc2ccco2)c1 (stereo not given)	GLP1R inv ag inconclusive, GLP1R cytotox inconclusive
COc1ccc(CN2C(=O)NC(=O)/C(=C/c3ccc([N+](=O)[O-])o3)C2=O)cc1	GCN5L2 inh 22µM (no result: PTHR1 ag, GLP1R inv ag, GLP1R cytotox, GLP-1R agonist, RGS4 inhibitor)
O=C(Nc1ccc2nc(SCC(=O)N3CCCc4ccccc43)sc2c1)c1cccc(F)c1	GLP1R inv ag inconclusive (no result: GLP-1R agonist)
CCON=O	none (no result: PTHR1 ag, GLP1R inv ag, GLP1R cytotox, RGS4 inhibitor)
CN(C(=O)CSc1nc2ccc(NC(=O)COc3ccc(Cl)cc3)cc2s1)c1ccccc1	GLP1R inv ag 5.6µM (no result: GLP-1R agonist)
Cc1ccc(C(C#N)=Cc2ccc3c(c2)OCO3)cc1	GLP1R inv ag 10µM (no result: GCN5L2 inh, RGS4 inhibitor)
CCN(CC)C(=O)c1ccc(NC(=O)c2cccc(C(F)(F)F)c2)cc1	GLP1R inv ag inconclusive
CN[C@H]1C[C@@H](N)[C@H](O)[C@@H](O[C@@H]2O[C@H](CO)[C@H](O)[C@@H]3O[C@]4(O[C@@H]23)O[C@H]([C@@H](N)CO)[C@H](O)[C@@H](O)[C@H]4O)[C@@H]1O	none (no result: PTHR1 ag, GCN5L2 inh, GLP1R inv ag, GLP1R cytotox, RGS4 inhibitor)
COc1ccc2c(c[n+](C)c3c4cc5c(cc4ccc23)OCO5)c1OC	GCN5L2 inh inconclusive, RGS4 inhibitor 6.7µM (no result: PTHR1 ag, GLP1R inv ag, GLP1R cytotox, GLP-1R agonist)
CN(C)CCN(CC1CCCN(Cc2ccccc2F)C1)C(=O)Cc1ccccc1F (stereo not given)	GLP1R inv ag 10µM
O=C1NC(=S)N(c2ccc(F)cc2)C(=O)/C1=C/c1ccco1	GCN5L2 inh 5.6µM (no result: PTHR1 ag, GLP1R inv ag, GLP1R cytotox, GLP-1R agonist, RGS4 inhibitor)
Cc1cc(Nc2cccc(C(F)(F)F)c2)nc2ccc(NC(=O)c3cccnc3)cc12	GLP1R inv ag 4µM, GLP1R cytotox inconclusive (no result: GLP-1R agonist)
CC1COC2=C1C(=O)C(=O)c1c2ccc2c1CCCC2(C)C (stereo not given)	GCN5L2 inh 28µM (no result: PTHR1 ag, GLP1R inv ag, GLP1R cytotox, GLP-1R agonist, RGS4 inhibitor)
Cc1ccc(NC(=O)C2CCCN2S(=O)(=O)c2ccc3nc(-c4ccccc4)[nH]c3c2)cc1F (stereo not given)	GLP1R inv ag inconclusive, GLP1R cytotox inconclusive (no result: GLP-1R agonist)
COC(=O)C1=C(c2cccc(OCc3ccccc3)c2)C[C@@H]2CC[C@H]1N2C(=O)NCc1cccc(C(F)(F)F)c1	GLP1R inv ag 11µM
CCCCCCOc1ccc(CN2CCN(CCO)CC2)cc1	GLP1R inv ag 2.5µM
CCC1C(c2ccccc2)N(C)C(c2ccccc2)CC1(O)c1ccccc1 (stereo not given)	GLP1R inv ag 2.5µM, GLP1R cytotox inconclusive
CC(C)c1cc(C(=O)OCC(=O)NC(=O)NCc2ccco2)c(O)c(C(C)C)c1	GLP1R inv ag 3.5µM, GLP1R cytotox inconclusive
COc1ccc(OC)c(N2C(=O)/C(=C/c3ccco3)C(=O)NC2=S)c1	GCN5L2 inh 13µM, RGS4 inhibitor inconclusive
C[C@H]1[C@@H]2Cc3ccc(O)cc3[C@]1(C)CCN2C	none (no result: PTHR1 ag, GCN5L2 inh, GLP1R inv ag, GLP1R cytotox, RGS4 inhibitor)
O=C(NCc1cccnc1)Nc1ccccc1Cl	GLP1R cytotox inconclusive
CN(C)CCCN(C(=O)CCc1ccccc1)c1nc2ccc(Br)cc2s1	GLP1R inv ag 6.3µM, GLP1R cytotox inconclusive
O=C(NCc1cccnc1)/C(=C\c1ccc(-c2ccc(Br)cc2)o1)S(=O)(=O)c1ccccc1	GCN5L2 inh inconclusive, GLP1R inv ag 1.8µM, GLP1R cytotox inconclusive, RGS4 inhibitor inconclusive
O=C(c1cccc(C(F)(F)F)c1)C1CCCN(Cc2ncc[nH]2)C1 (stereo not given)	GCN5L2 inh 0.16µM, GLP1R inv ag inconclusive
CCN1CCN(c2ncc(C(=O)Nc3cc(Cl)ccc3OC)c3ccccc23)CC1	GLP1R inv ag 1.8µM, GLP1R cytotox inconclusive
CC(C)C(=O)N1CCC(CN=Cc2c(O)n(C3CCCCC3)c(=O)n(C3CCCCC3)c2=O)CC1	GLP1R inv ag 2.8µM
Cc1cccc(N2C(=O)NC(=O)/C(=C/c3ccc([N+](=O)[O-])o3)C2=O)c1	GCN5L2 inh 25µM, RGS4 inhibitor inconclusive
CC1CCC(NC(=O)CN2CCN(S(=O)(=O)c3ccc(Br)s3)CC2)CC1 (stereo not given)	GLP1R inv ag 10µM, GLP1R cytotox inconclusive (no result: GCN5L2 inh, RGS4 inhibitor)
COc1cc(C2C3=C(COC3=O)Oc3cc4c(cc32)OCO4)ccc1O (stereo not given)	GLP1R inv ag inconclusive, GLP1R cytotox inconclusive (no result: GCN5L2 inh)
C[C@@H]1CN([C@H](C)CO)C(=O)c2cc(NC(=O)Nc3ccc(C(F)(F)F)cc3)ccc2O[C@H]1CN(C)S(=O)(=O)c1cccs1	GLP1R inv ag inconclusive, GLP1R cytotox inconclusive
CCCCN1CCC(O)(c2ccccc2)C(C(=O)c2ccccc2)C1 (stereo not given)	none
CN1CC[C@]23c4c5ccc(O)c4OC2C(O)CCC3[C@H]1C5 (stereo not given in full)	none (no result: PTHR1 ag, GCN5L2 inh, GLP1R inv ag, GLP1R cytotox, RGS4 inhibitor)
CCOC(=O)C1(c2ccccc2)CCN(CCC(=O)Nc2ccc(OC)cc2)CC1	GLP1R inv ag inconclusive (no result: GCN5L2 inh, RGS4 inhibitor)
CCCCCCCCCCCCCCCCn1cc[n+](C)c1	GLP1R inv ag 7.1µM, GLP1R cytotox inconclusive
CCOC(=O)c1cccc(NC(=O)c2cnc(N3CCCCC3)c3ccccc23)c1	GLP1R inv ag inconclusive (no result: GLP-1R agonist)
